This excerpt belongs to a sample that is enriched for hits.
Lassa entry inh – Lassa virus entry inhibition. actives 1.2% (n = 300,000). Lassa virus pseudotype entry inhibition, cell reporter. AID 540256. Potency, µM (series often up to 37.9 µM), for inactives: at the top dose activity change, negative = inhibition, hits mostly inhibitors; calls by dose curve; tested in HEK293 cells; also: potency is read from the fitted curve at half-maximal effect; % is scaled to controls: 0 for no effect and ±100 for the full control effect; nearly all actives have a fitted effect of over 50% in size
MARV entry inh – inhibitors of Marburg virus binding or cell entry; Marburg virus pseudotyped entry inhibition, cell reporter; Potency, µM (series often up to 37.8 µM), without a hit: at the highest dose activity change, negative = inhibition, most hits filed as inhibitors; actives 1.8% (n = 300,000); calls by dose curve; tested in HEK293 cells; also: potency is read from the fitted curve at half-maximal effect; % is scaled to controls: 0 for no effect and ±100 for the full control effect
Shiga toxin inh – inhibitors of Shiga toxin in Vero cells | Vero cells, Shiga toxin protein synthesis inhibition reporter | actives 9.2% (n = 290,000) | AID 2315 | inhibition, % at 38.7 µM; in the data active = inhibition mostly above about 28%, no sharp cut-off; inactive = mostly below about 43%; also: 0% is about no effect
CHX counter – affects cycloheximide protein synthesis inhibition readout, counter-screen; cell reporter, cycloheximide protein synthesis inhibition counterscreen; max response, %; actives 12% (n = 300,000); in the data active = max response mostly above about 13%, no sharp cut-off; inactive = mostly below about 14%; also: read at 38.3 µM for the half of the compounds with a filed dose; 0% is about no effect
Vaccinia Venus – inhibitors of vaccinia virus (Venus reporter) | Vaccinia virus Venus reporter expression, fluorescence | Potency, µM (series often up to 36.5 µM), inactives show top-dose activity change, negative = inhibition, actives largely listed as inhibitors | actives 0.46% (n = 330,000); calls by dose curve; tested in A549 cells; also: potency is read from the fitted curve at half-maximal effect; % is scaled to controls: 0 for no effect and ±100 for the full control effect; nearly all actives have a fitted effect of over 30% in size
VACV mCherry inh – vaccinia inhibition (mCherry reporter). actives 0.63% (n = 310,000). Vaccinia virus mCherry reporter infection, fluorescence. Potency, µM (titrated, usually from 36.5 µM), for inactives: at the top dose activity change, negative = inhibition, hits mostly inhibitors; calls by dose curve; tested in A549 cells; also: potency is read from the fitted curve at half-maximal effect; % is scaled to controls: 0 for no effect and ±100 for the full control effect; nearly all actives have a fitted effect of over 35% in size
Active calls of the source: *; i = inactive; ? = inconclusive; . = no result given; [ ] = another dose, or the depositor's remark.

SMILES	Lassa entry inh	MARV entry inh	Shiga toxin inh	CHX counter	Vaccinia Venus	VACV mCherry inh
O=C(Cc1ccc(Cl)cc1)Nc1ncccn1	23%[46.1 µM]	21%[46.1 µM]	-2	-2	0%	i
Cc1ccnc(NC(=O)CCC(=O)N(CC(=O)NCc2ccccc2)Cc2ccccc2)c1	?	-5%[46.1 µM]	34	4	0%	-8%
C[C@]12c3[nH]c4ccc(Cl)cc4c3CCN1C(=O)[C@@H](CC(=O)NCC13CC4CC(CC(C4)C1)C3)C[C@@H]2C(=O)N1CCCCC1	.	-1%	.	.	?	28µM*
Cc1ncc2c(c1CNC(=O)c1ccc3c(c1)OCO3)CCN(C(=O)c1noc3c1CCCC3)C2	.	.	.	.	-4%	-7%
COc1ccccc1NC(=O)C/C(C)=N/NC(=O)c1ccccn1	?	?	63*	33*	-10%	?
O=S(=O)(NCCNC/C=C/c1ccc(Br)cc1)c1cccc2cnccc12	?	10µM*	.	.	?	-13%
COc1ccccc1NS(=O)(=O)c1cccc(C(=O)OCc2nc3ccccc3s2)c1	?	27%	76*	49*	-6%	i
CC1CCN(C(=O)c2ccc(NS(=O)(=O)c3ccc4[nH]c(=O)[nH]c4c3)cc2)CC1	19%	3%[46.1 µM]	.	.	3%	i
Cc1ccc(NCc2cccn2-c2nnc(N3CCC(C(=O)NCc4ccc(F)cc4)CC3)s2)cc1	.	?	.	.	-27%	?
Cn1c(=O)c2c(SCC(=O)N3CCc4ccccc43)nc(-c3cccc(F)c3)nc2n(C)c1=O	-1%[46.1 µM]	.	.	.	0%	-9%
COc1ccc(C(=O)COC(=O)C(Cc2c[nH]c3ccccc23)NC(=O)c2ccc(C(C)(C)C)cc2)cc1 (centres undefined)	1.3µM*	.	.	.	-7%	i
Cc1ccc(NC(=O)COC(=O)/C=C/c2cccs2)cc1	9%	25%	-7	-1	-9%	i
CC(C)c1ccccc1NC(=O)c1cnccn1	24%	20%	17	4	.	.
O=C(CSCC(=O)N1CCOCC1)Nc1nc(-c2ccc3c(c2)OCO3)cs1	.	.	35	33*	8.9µM*	?
Cc1cc(C(=O)NCCN2CCN(c3cccc(Cl)c3)CC2)n(-c2ccccc2)n1	7.3µM*	7.3µM*	-13	-3	-17%	?
O=C(CCNc1cccc(Cl)c1)c1cccs1	18%	13%	57*	33*	.	.
CCOC(=O)C1(Cc2ccccc2Cl)CCN(C(=O)CN2CCOC2=O)CC1	?	?	75*	43*	-11%	i
Oc1c(C=Nc2ccccc2)sc2ccccc12	?	?	3	-2	-11%	?
Cc1ccc(CNC(=O)C(=O)NCC2OCCN2S(=O)(=O)c2ccc(Br)cc2)cc1 (centres undefined)	7.9µM*	?	-27	0	?	-22%
CCOC(=O)CC1C(=O)NCCN1C(=O)Nc1ccc(Cl)cc1 (centres undefined)	15%	18%	-1	2	5%	.
COc1ccc(-c2cn(Cc3cccc(OC)c3)nn2)cc1	.	.	82*	29*	-20%	-8%
COc1ccc(-c2nn(-c3ccccc3)cc2C(=O)N2c3ccc(C)cc3C3CN(C)CCC32)cc1 (centres undefined)	11µM*	?	-5	0	-6%	i
COc1cccc([C@H]2Oc3ccc(OC)cc3/C(=N\OCC[C@@H]3C=C[C@H](OC(C)=O)[C@@H](COC(C)=O)O3)[C@@H]2O)c1	.	-24%[14.2 µM]	.	.	.	.
CCCOc1ccc(Nc2cc(C)nc(C)n2)cc1	9%[46.1 µM]	22%[46.1 µM]	.	.	-6%	-10%
C=CC(=O)N1C/C(=C/c2ccc(F)cc2)C(=O)/C(=C\c2ccc(F)cc2)C1	2.5µM*	?	.	.	7.9µM*	?
SMILES	Lassa entry inh	MARV entry inh	Shiga toxin inh	CHX counter	Vaccinia Venus	VACV mCherry inh
Cc1cc(CNC(=O)c2cnn(-c3ncc4c(n3)-c3ccccc3CC4)c2C2CC2)on1	.	.	.	.	-9%	-20%
CC(C)(C)C(=O)Nc1nnc(SCc2cccc(F)c2)s1	.	.	91*	53*	.	.
COCCNC(=O)c1ccc2ccccc2n1	1%	28%	33	27*	.	.
COc1ccc(NCc2cc3ccc(OC)cc3n(CC(=O)Nc3cccc(OC)c3)c2=O)cc1	-5%[46.1 µM]	.	.	.	-3%	3%
COc1ccc(NC(=O)Cn2c(=O)c3ccccc3n3nncc23)c(OC)c1	21%[46.1 µM]	9%[46.1 µM]	.	.	3%	5%
CCc1nc2ccc(C(=O)Nc3cccc(OC)c3)cn2c1N(C)CCCc1ccccc1	.	.	.	.	0%	23%
Cc1ccnc(NCc2ccc(Cl)cc2)c1	?	?	49*	25*	-20%	-7%
N#Cc1ccc(CSc2nnc(NC(=O)C3CC(=O)N(c4ccc5c(c4)OCCO5)C3)s2)cc1 (centres undefined)	-2%	-5%[46.1 µM]	-2	11*	-11%	-3%
Cc1ccc(SC(=O)c2c([N+](=O)[O-])c(C)nn2C)cc1	-13%	10%[46.1 µM]	9	12*	-12%[7.34 µM]	-21%[7.34 µM]
COc1ccc(SCC(c2ccccc2)N2CCN(CC(C)C)CCC2=O)cc1 (centres undefined)	.	.	-5	9	.	.
COc1cccc(C(=O)NCCNC(=O)c2cnccn2)c1	-8%[46.1 µM]	3%[46.1 µM]	9	-5	1%	i
Cc1occc1-c1nnc(SCC(=O)Nc2ccccc2)n1CCc1ccccc1	-3%	-6%	-4	12	-15%	-28%
CC(C)[C@H](NC(=O)OC(C)(C)C)c1nnc(S(=O)(=O)Cc2c(F)cccc2Cl)o1	-5%	-3%	42	34*	-14%	i
Cc1ccnc(NC(=O)/C=C/c2cccs2)c1	?	?	97*	50*	?	?
CCCCc1nc(NC[C@H]2CCCO2)c(C#N)c2c1COC(C)(C)C2	.	-13%	.	.	.	.
CCS(=O)(=O)N1N=C(c2ccc(NS(C)(=O)=O)cc2)CC1c1ccccc1 (centres undefined)	10%	4%	-1	2	-8%	-16%
CC1(C)OB(c2cnc(C#N)nc2)OC1(C)C	.	.	.	.	-6%	i
Cc1cccc(OCC(=O)Nc2sc3c(c2C#N)CCC3)c1	17%	30%	60*	21*	-6%	i
O=C(c1ccccc1-c1nc2ccccc2[nH]1)N1CCCCC1	-20%	?	2	1	8%	.
O=C(NCc1ccccn1)Nc1ccccc1	1%[46.1 µM]	?	82*	43*	-2%	i
COc1ccc([C@H]2[C@H](C(=O)C(C)(C)C)N3N=Cc4ccccc4C3[C@]23N=C(c2ccccc2)OC3=O)cc1 (some centres undefined)	0%	?	29	11	.	.
CC(C)c1ccc(/C=C2\SC(=S)N(CCC(=O)N3CCCCC3CCO)C2=O)cc1 (centres undefined)	.	.	-11	-6	.	.
CC(=O)Nc1ccc(/C=C/c2sc3ccccc3[n+]2CCCCI)cc1	.	.	.	.	61%	36%
N/C(Cc1ccc([N+](=O)[O-])cc1)=N\OC(=O)c1ccc2ccccc2c1	?	?	131*	45*	-9%	.
Clc1ccc(-c2csc(-c3cccnc3)n2)s1	.	.	54*	32*	.	.
COc1ccc(NC(=O)c2cc(C)nn2-c2ccccc2)cc1	3%	?	58*	37*	1%	-13%
Cc1cc(Nc2ccc(Cl)cc2)nc(N)n1	-13%	2%	63*	68*	.	.
O=C(O)CC1(CC(=O)Nc2ccc3c(c2)OCCCO3)CCCCC1	4%	8%[46.1 µM]	3	2	-3%[7.34 µM]	i[7.34 µM]
O=C(NC(=S)Nc1ccc(CN2CCOCC2)cc1)c1ccc([N+](=O)[O-])cc1Cl	13%[46.1 µM]	?	33	26*	?	?

Screening data: PubChem BioAssay, National Center for Advancing Translational Sciences (NCATS)
